Screens: PubChem, Broad Institute
T cruzi growth: T. cruzi intracellular proliferation inhibitors, primary screen, cell-based, beta-gal Tulahuen parasites, NIH3T3 host, luminescence. T. cruzi beta-gal in NIH3T3, GalScreen luminescence, 90 h. inhibition, % at 8.34 µM. actives 5.9% (n = 77,000). AID 624255, 2012;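 active = mean inhibition above about 93%, with at least 55% of replicates each passing it, limit read from the data, passing the limit was not always enough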
C diff HTS: C. difficile growth inhibitors, primary screen, HTS; AID 1259249, 2017; Clostridium difficile clinical isolate growth, OD600, 24 h; hits give low values; growth activity, negative = inhibition, % at 16 µg/mL (by protocol); actives 0.25% (n = 86,000);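 active = mean growth activity at or below -80% and every replicate also at or below -80%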;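 also: 0% = DMSO wells and -100% = levofloxacin 16 µg/mL wells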
Pf Dd2 growth: P. falciparum Dd2 growth inhibitors, primary screen, SYBR Green fluorescence, single dose replicates. 72 h; hits give low values. activity change, % at 10 µM. actives 2.3% (n = 94,000); in the data active = activity change below about -80%
Active calls of the source: *; · = not tested or not shown. In the library only some 6.7% were active in any assay of this set; here they are far more common.

SMILES | T cruzi growth | C diff HTS | Pf Dd2 growth
C[C@H](CO)N1C[C@H](C)[C@@H](CN(C)Cc2ccc(Oc3ccccc3)cc2)Oc2c(NC(=O)CCCCCC(=O)Nc3ccccc3N)cccc2C1=O | · | -1 | -90*
CCCNC(=O)Nc1ccc2c(c1)OC[C@@H](C)N(Cc1ccccc1)C[C@@H](C)[C@H](OC)CN(C)C2=O | 44 | -2 | -87*
C[C@@H]1CCCCO[C@H](CN(C)S(=O)(=O)c2ccccc2)[C@@H](C)CN([C@H](C)CO)C(=O)c2cc(NC(=O)Nc3cccc4ccccc34)ccc2O1 | 58 | 1 | 6
CC(C)C(=O)Nc1ccc2c(c1)C(=O)N(C)[C@H]1CC[C@@H](CC(=O)NCc3ccccc3)O[C@@H]1CO2 | 27 | 4 | 1
Cc1ccccc1-c1ccc([C@@H]2[C@H](CO)N3CCCCN(C(=O)Nc4cccc(F)c4)C[C@@H]23)cc1 | 52 | -96* | -36
CC(C)C#Cc1ccc([C@@H]2[C@@H](CO)N3C(=O)CN(C(=O)NC4CCCCC4)C[C@H]23)cc1 | · | -18 | -7
C[C@H](CO)N1C[C@H](C)[C@H](CN(C)Cc2ccc(Cl)c(Cl)c2)Oc2c(NS(C)(=O)=O)cccc2C1=O | 11 | 11 | -35
CO[C@H]1CN(C)C(=O)c2ccc(NS(=O)(=O)c3cccc(F)c3)cc2OC[C@H](C)NC[C@H]1C | 16 | · | 29
COc1ccc2c3c([nH]c2c1)[C@H](CO)N(Cc1ccccc1OC)CC31CN(S(C)(=O)=O)C1 | · | 4 | -61
COc1ccccc1S(=O)(=O)N1C[C@H](O)COC[C@H]2O[C@@H](CC(=O)O)CC[C@@H]21 | -19 | · | 3
Cc1cccc(S(=O)(=O)N2CCCCN3[C@H](CO)[C@@H](c4ccc(C#C[C@H](C)O)cc4)[C@@H]3C2)c1 | 80 | 2 | -33
N#C[C@@H]1[C@@H](c2ccc(C#Cc3ccccc3F)cc2)[C@H](CO)N1C(=O)C1CCCC1 | · | 47 | -43
C/C=C/c1ccc([C@H]2[C@@H](CO)N(CC3CCCC3)C23CN(C(=O)CC)C3)cc1 | · | -5 | -27
O=S(=O)(c1ccc(F)cc1)N1CCCCN2[C@H](CO)[C@@H](c3ccc(C#CC4CC4)cc3)[C@@H]2C1 | 44 | -1 | -9
Cc1ccccc1-c1ccc([C@@H]2[C@@H](CO)N3CCCCN(C(=O)Nc4ccccc4)C[C@@H]23)cc1 | 71 | 47 | -63
C[C@@H]1CN([C@@H](C)CO)C(=O)c2cc(C#CCN(C)C)cnc2O[C@@H]1CN(C)C(=O)Nc1ccccc1F | -124 | 5 | 16
C[C@@H]1CN([C@@H](C)CO)C(=O)c2cc(NC(=O)Cc3cn(C)c4ccccc34)ccc2O[C@H]1CN(C)Cc1ccc(C(=O)Nc2ccccc2N)cc1 | -37 | · | -85*
C[C@@H]1CCCCO[C@@H](CN(C)Cc2ccc(C(F)(F)F)cc2)[C@@H](C)CN([C@@H](C)CO)C(=O)c2cc(NS(C)(=O)=O)ccc2O1 | -11 | 2 | -14
C[C@@H]1CCCCO[C@@H](CN(C)C(=O)Nc2ccc3c(c2)OCO3)[C@@H](C)CN([C@@H](C)CO)C(=O)c2cc(NC(=O)Nc3cccc4ccccc34)ccc2O1 | · | 1 | -91*
CCCNC(=O)Nc1ccc2c(c1)C(=O)N(C)[C@H]1CC[C@@H](CC(=O)NCC3CCCCC3)O[C@H]1CO2 | 4 | 3 | -26
COc1cccc(C#Cc2cnc3c(c2)C(=O)N([C@H](C)CO)C[C@H](C)[C@@H](CN(C)C(=O)C2CCOCC2)O3)c1 | · | 0 | -81*
O=C(NCC1CCCCC1)[C@H]1[C@H](CO)[C@H]2Cn3c(ccc(C4=CCCCC4)c3=O)[C@@H]1N2 | 43 | 0 | 4
O=C(NC1Cc2ccccc2C1)[C@H]1[C@H](CO)[C@H]2Cn3c(cccc3=O)[C@H]2N1C(=O)C1CCC1 | -20 | 0 | 34
C[C@@H]1CN([C@@H](C)CO)C(=O)c2cccc(NC(=O)Nc3ccc4c(c3)OCO4)c2O[C@@H]1CN(C)Cc1ccc(C(=O)Nc2ccccc2N)cc1 | 95 | · | -93*
C[C@H](CO)N1C[C@H](C)[C@H](CN(C)S(=O)(=O)c2ccc(C#N)cc2)OCc2ccccc2-c2c(n(C)c3ccccc23)C1=O | 90 | · | -88*
SMILES | T cruzi growth | C diff HTS | Pf Dd2 growth
COc1ccc(CN2C[C@@H](O)COC[C@H]3O[C@@H](CC(=O)NCCN4CCCC4)CC[C@@H]32)cc1 | -62 | 9 | 6
CO[C@H]1CN(C)C(=O)c2cc(NC(C)=O)ccc2OC[C@H](C)N(Cc2ccncc2)C[C@H]1C | -13 | · | -80*
O=C(Nc1ccc(-c2ccccc2)cc1)[C@H]1[C@H](CO)[C@H]2Cn3c(cccc3=O)[C@@H]1N2Cc1cccnc1 | -3 | 0 | -1
CCC(=O)N1[C@H](CO)[C@H](c2ccc(-c3ccccc3)cc2)[C@@H]1CNC(=O)COC | 40 | -7 | -10
Cc1ccc(S(=O)(=O)N(C)C[C@H]2OCc3ccccc3-c3c(n(C)c4ccccc34)C(=O)N([C@@H](C)CO)C[C@H]2C)cc1 | 47 | · | -86*
C#Cc1ccc([C@@H]2C=C(C(=O)N3CCCCCCC3)O[C@H](OCC)[C@H]2CCCO)cc1 | · | 9 | ·
COc1ccc2c3c([nH]c2c1)[C@H](CO)N(Cc1ccccc1)CC31CN(C(=O)Nc2cccc(F)c2)C1 | · | 8 | -48
C[C@H](NC(=O)C[C@H]1CC[C@@H](NC(=O)CN2CCOCC2)[C@H](CO)O1)c1ccccc1 | -6 | · | 15
COc1ccc(-c2cnc3c(c2)C(=O)N([C@@H](C)CO)C[C@H](C)[C@H](CN(C)S(=O)(=O)c2ccc(OC)cc2)O3)cc1 | 85 | · | -83*
C[C@H]1CN([C@@H](C)CO)S(=O)(=O)c2ccc(Br)cc2O[C@H]1CN(C)Cc1ccccc1 | 77 | -4 | -34
Cc1noc(C)c1NC(=O)N(C)C[C@H]1Oc2ccc(NC(=O)Nc3ccc(F)cc3)cc2CC(=O)N([C@H](C)CO)C[C@H]1C | -29 | -9 | 11
Cc1ccc(S(=O)(=O)N(C)C[C@@H]2Oc3ccc(NC(=O)Nc4cccc5ccccc45)cc3C(=O)N([C@H](C)CO)C[C@@H]2C)cc1 | 49 | · | -56
CC(C)NC(=O)N1CCCCN2[C@H](CO)[C@H](c3ccc(C#C[C@@H](C)O)cc3)[C@@H]2C1 | 68 | 0 | -1
OC[C@@H]1[C@@H](c2ccc(C#CC3CC3)cc2)[C@@H]2CN(CCC(F)(F)F)CCCCN12 | 83 | 3 | 2
COC(=O)C[C@@H]1C[C@@H]2c3cc(NC(=O)c4cccnc4)ccc3O[C@@H]2[C@H](CO)O1 | -24 | 4 | -3
COc1ccccc1NC(=O)N1CC(=O)N2[C@H](CO)[C@@H](c3ccc(-c4ccccc4)cc3)[C@H]2C1 | · | -8 | -20
CCCNC(=O)N1CCC2(CC1)CN(S(C)(=O)=O)[C@H](CO)c1c2c2ccc(OC)cc2n1C | · | 3 | -83*
C[C@@H]1CN([C@@H](C)CO)C(=O)c2c(c3ccccc3n2C)-c2ccccc2CO[C@H]1CN(C)S(=O)(=O)c1ccc(Cl)cc1 | 78 | · | -75
COc1ccc(S(=O)(=O)Nc2ccc3c(c2)C(=O)N([C@@H](C)CO)C[C@@H](C)[C@@H](CN(C)C(=O)Nc2ccc(C(F)(F)F)cc2)OCCCC[C@H](C)O3)cc1 | 74 | 9 | -87*
